Data: publication PMC5540273 (PLoS ONE, 2017)

Experiments:
Conditions in all cases: concentration: 1 μM, replicates: in singlicate; n = 1
[1] = test system: TYK2(JH2domain-pseudokinase)
TYRO3 = test system: TYRO3
ULK1 = test system: ULK1
ULK2 = test system: ULK2
ULK3 = test system: ULK3
VEGFR2 = test system: T1, VEGFR2
T1 construct: gene KDR

VPS34 = test system: T2, VPS34
T2 construct: gene PIK3C3

VRK2 = test system: VRK2
WEE1 = test system: WEE1
WEE2 = test system: WEE2
WNK1 = test system: WNK1
WNK2 = test system: WNK2
WNK3 = test system: WNK3
WNK4 = test system: WNK4
YANK1 = test system: T3, YANK1
T3 construct: gene STK32A

YANK2 = test system: T4, YANK2
T4 construct: gene STK32B

YANK3 = test system: T5, YANK3
T5 construct: gene STK32C

YES = test system: T6, YES
T6 construct: gene YES1

YSK1 = test system: T7, YSK1
T7 construct: gene STK25

YSK4 = test system: T8, YSK4
T8 construct: gene MAP3K19
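Note: KINOMEscan kinase panel screen.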

Structure (SMILES): c1ccc(Oc2ccc(Nc3ccnc4cc(-c5ccc(CNCCN6CCOCC6)o5)ccc34)cc2)nc1 [GW567145]
- %Inh [1]: 13%
- %Inh (TYRO3): 0%
- %Inh (ULK1): 14%
- %Inh (ULK2): 0%
- %Inh (ULK3): 7%
- %Inh (VEGFR2): 0%
- %Inh (VPS34): 2%
- %Inh (VRK2): 30%
- %Inh (WEE1): 1%
- %Inh (WEE2): 0%
- %Inh (WNK1): 0%
- %Inh (WNK2): 21%
- %Inh (WNK3): 43%
- %Inh (WNK4): 8%
- %Inh (YANK1): 0%
- %Inh (YANK2): 0%
- %Inh (YANK3): 32%
- %Inh (YES): 48%
- %Inh (YSK1): 2%
- %Inh (YSK4): 35%

Structure (SMILES): C[C@@H]1CC[C@@H](C(=O)Nc2ccccc2)CN1c1cc(-c2ccc3c(N)n[nH]c3c2)nc(N)n1 [GSK2286062]
- %Inh [1]: 2%
- %Inh (TYRO3): 0%
- %Inh (ULK1): 8%
- %Inh (ULK2): 0%
- %Inh (ULK3): 4%
- %Inh (VEGFR2): 0%
- %Inh (VPS34): 0%
- %Inh (VRK2): 1%
- %Inh (WEE1): 0%
- %Inh (WEE2): 0%
- %Inh (WNK1): 0%
- %Inh (WNK2): 0%
- %Inh (WNK3): 33%
- %Inh (WNK4): 0%
- %Inh (YANK1): 15%
- %Inh (YANK2): 0%
- %Inh (YANK3): 17%
- %Inh (YES): 0%
- %Inh (YSK1): 21%
- %Inh (YSK4): 29%

Structure (SMILES): Oc1cc(Nc2ccnc3cc(I)ccc23)ccc1F [GW552771]
- %Inh [1]: 25%
- %Inh (TYRO3): 54%
- %Inh (ULK1): 9%
- %Inh (ULK2): 0%
- %Inh (ULK3): 29%
- %Inh (VEGFR2): 31%
- %Inh (VPS34): 0%
- %Inh (VRK2): 36%
- %Inh (WEE1): 0%
- %Inh (WEE2): 0%
- %Inh (WNK1): 1%
- %Inh (WNK2): 4%
- %Inh (WNK3): 34%
- %Inh (WNK4): 35%
- %Inh (YANK1): 10%
- %Inh (YANK2): 22%
- %Inh (YANK3): 31%
- %Inh (YES): 26%
- %Inh (YSK1): 0%
- %Inh (YSK4): 79%

Structure (SMILES): CCc1ccc(-c2ccc3c(c2)-c2c(cnn2C)S(=O)(=O)N3C)cc1
- %Inh [1]: 0%
- %Inh (TYRO3): 5%
- %Inh (ULK1): 0%
- %Inh (ULK2): 0%
- %Inh (ULK3): 0%
- %Inh (VEGFR2): 14%
- %Inh (VPS34): 45%
- %Inh (VRK2): 7%
- %Inh (WEE1): 0%
- %Inh (WEE2): 0%
- %Inh (WNK1): 0%
- %Inh (WNK2): 5%
- %Inh (WNK3): 0%
- %Inh (WNK4): 0%
- %Inh (YANK1): 1%
- %Inh (YANK2): 0%
- %Inh (YANK3): 0%
- %Inh (YES): 0%
- %Inh (YSK1): 7%
- %Inh (YSK4): 7%

Structure (SMILES): Nc1ncnc2c1nc(-c1ccccc1)n2-c1ccccc1 [SKF-97293]
- %Inh [1]: 54%
- %Inh (TYRO3): 9%
- %Inh (ULK1): 51%
- %Inh (ULK2): 35%
- %Inh (ULK3): 50%
- %Inh (VEGFR2): 23%
- %Inh (VPS34): 44%
- %Inh (VRK2): 36%
- %Inh (WEE1): 4%
- %Inh (WEE2): 0%
- %Inh (WNK1): 47%
- %Inh (WNK2): 5%
- %Inh (WNK3): 48%
- %Inh (WNK4): 28%
- %Inh (YANK1): 3%
- %Inh (YANK2): 21%
- %Inh (YANK3): 0%
- %Inh (YES): 0%
- %Inh (YSK1): 4%
- %Inh (YSK4): 54%

Structure (SMILES): O=C(Nc1cccc(-c2nn3ccccc3c2-c2ccnc(Nc3cccc(F)c3)n2)c1)c1c(F)ccc(F)c1Cl [GSK357952]
- %Inh [1]: 0%
- %Inh (TYRO3): 81%
- %Inh (ULK1): 21%
- %Inh (ULK2): 0%
- %Inh (ULK3): 13%
- %Inh (VEGFR2): 12%
- %Inh (VPS34): 22%
- %Inh (VRK2): 0%
- %Inh (WEE1): 0%
- %Inh (WEE2): 3%
- %Inh (WNK1): 3%
- %Inh (WNK2): 0%
- %Inh (WNK3): 43%
- %Inh (WNK4): 0%
- %Inh (YANK1): 34%
- %Inh (YANK2): 75%
- %Inh (YANK3): 23%
- %Inh (YES): 98.7%
- %Inh (YSK1): 0%
- %Inh (YSK4): 0%

Structure (SMILES): Clc1ccc(-c2nn3ncccc3c2-c2ccnc(Nc3ccc4c(c3)OCCO4)n2)cc1 [GW829116]
- %Inh [1]: 0%
- %Inh (TYRO3): 0%
- %Inh (ULK1): 0%
- %Inh (ULK2): 0%
- %Inh (ULK3): 0%
- %Inh (VEGFR2): 29%
- %Inh (VPS34): 0%
- %Inh (VRK2): 16%
- %Inh (WEE1): 0%
- %Inh (WEE2): 0%
- %Inh (WNK1): 0%
- %Inh (WNK2): 0%
- %Inh (WNK3): 0%
- %Inh (WNK4): 0%
- %Inh (YANK1): 0%
- %Inh (YANK2): 21%
- %Inh (YANK3): 0%
- %Inh (YES): 45%
- %Inh (YSK1): 0%
- %Inh (YSK4): 0%

Structure (SMILES): Cc1cccc(NC(=O)Nc2ccc(Oc3ncnc4ccn(C)c34)cc2)c1
- %Inh [1]: 0%
- %Inh (TYRO3): 0%
- %Inh (ULK1): 0%
- %Inh (ULK2): 0%
- %Inh (ULK3): 2%
- %Inh (VEGFR2): 99.7%
- %Inh (VPS34): 0%
- %Inh (VRK2): 0%
- %Inh (WEE1): 0%
- %Inh (WEE2): 0%
- %Inh (WNK1): 0%
- %Inh (WNK2): 0%
- %Inh (WNK3): 0%
- %Inh (WNK4): 0%
- %Inh (YANK1): 0%
- %Inh (YANK2): 0%
- %Inh (YANK3): 31%
- %Inh (YES): 0%
- %Inh (YSK1): 0%
- %Inh (YSK4): 97.1%
